Values joined by “and” are separate entries in the source; they are usually repeats but may differ in a detail not shown here. Equal values may be shown once. About 79,000 compounds went through this panel and 15% of them were active in at least one assay; those are over-represented in the sample as a whole. Values without a mark were called inactive. Active and inactive are the calls of the source. No stated cut-off is given here; in the data, active means growth inhibition above about 70%; inactive means the rest.
Assays:
[1] = NCI Yeast Anticancer Drug Screen. Data for the rad50 strain (AID 155);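 further: 0% = growth of vehicle-only cultures of the same strain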; details: S. cerevisiae rad50 strain growth inhibition, stronger effect = higher value
Procedure, shortened: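 Compounds were tested on a yeast strain with an engineered DNA damage repair alteration; the reported value is growth inhibition normalised to vehicle treatment.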

[2] = NCI Yeast Anticancer Drug Screen. Data for the mec2-1 strain (AID 157); details: S. cerevisiae mec2-1 strain, stronger effect = higher value
Procedure, shortened: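 Using mec2-1 yeast: add compound, measure growth, express inhibition versus vehicle-treated cultures.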

[3] = NCI Yeast Anticancer Drug Screen. Data for the sgs1 mgt1 strain (AID 161);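 further: 0% = growth of cultures given vehicle only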; details: S. cerevisiae sgs1 mgt1 strain, stronger effect = higher value
Procedure, shortened: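 Yeast cells carrying a defined DNA-repair defect were exposed to test compounds. Growth inhibition was measured relative to vehicle-treated controls.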

[4] = NCI Yeast Anticancer Drug Screen. Data for the bub3 strain (AID 167); details: S. cerevisiae bub3 mutant strain, stronger effect = higher value
Procedure, shortened: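 Growth of a checkpoint-deficient yeast mutant is measured after compound exposure. Values represent inhibition relative to vehicle.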

[5] = NCI Yeast Anticancer Drug Screen. Data for the mlh1 rad18 strain (AID 175); details: S. cerevisiae mlh1 rad18 strain growth inhibition, stronger effect = higher value
Procedure, shortened: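 Steps: expose repair-defective yeast to compound; measure growth; express inhibition against vehicle-treated controls.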

[6] = NCI Yeast Anticancer Drug Screen. Data for the cln2 rad14 strain (AID 165);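 further: 0% = growth equal to vehicle treated cultures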; details: S. cerevisiae cln2 rad14 strain, stronger effect = higher value
Procedure, shortened: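 Yeast strain cln2 rad14, bearing defects in cell cycle control and DNA repair, serves as the test system; values reflect growth inhibition compared with vehicle.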

[7] = at 5.0 µM (retest, dose inferred, filed as 0.5)
[8] = at 50.0 µM (retest, dose inferred, filed as 5.0)

Row | SMILES | growth inhibition [1, 7] [%] | growth inhibition [1, 8] | growth inhibition ([1]; at 50.0 µM) | growth inhibition [2, 7] [%] | growth inhibition [2, 8] | growth inhibition ([2]; at 50.0 µM) | growth inhibition [3, 7] [%] | growth inhibition [3, 8] | growth inhibition ([3]; at 50.0 µM) | growth inhibition [4, 7] [%] | growth inhibition [4, 8] | growth inhibition ([4]; at 50.0 µM) | growth inhibition [5, 7] [%] | growth inhibition [5, 8] | growth inhibition ([5]; at 50.0 µM) | growth inhibition [6, 7] [%] | growth inhibition [6, 8] | growth inhibition ([6]; at 50.0 µM)
1 | CCC(C)NC(=S)N/N=C(\C)c1ccccn1 (stereo unspecified) | 20 | 100% (active) | 78% (active) | 19 | 99% (active) | 85.7% (active) | 5 | 98% (active) | 90.6% (active) | 0 | 100% (active) | 90.5% (active) | 39 | 99% (active) | 89.2% (active) |  |  | 
2 | CCCCCCc1cc(C(=O)N/N=C\c2cccc([N+](=O)[O-])c2)c2ccccc2n1 | 0 | -7% | -40.9% |  |  |  | 2 | 7% | -19.9% | 0 | 5% | 1.45% | 0 | -7% | -9.4% | -5 | -17% | 41%
3 | O=c1cc(-c2cccc(OCc3ccccc3)c2)[nH]c2cc3c(cc12)OCO3 | 19 | 6% | 21.3% |  |  |  | 21 | 16% | 17.1% | 14 | 6% | 19.9% | 22 | 10% | -51.5% | 0 | 11% | 5.75%
4 | CC(=O)OCC(OC(C)=O)C(OC(C)=O)C(OC(C)=O)C(COC(C)=O)OC(C)=O (stereo unspecified) |  |  | -27.2% and -22.9% and -9.4% |  |  | 9.3% and -7.9% and -11.8% |  |  | 3.45% and 10.6% and -10.8% |  |  | 0.95% and -9.35% and 14.6% |  |  | -24.4% and 7.9% and 2.5% |  |  | -30.3% and -21.9% and -0.1%
5 | COc1ccc(CCC2(C)OCCC(C)O2)cc1 (stereo unspecified) |  |  |  | 13 | 96% (active) | -6.35% | 16 | 91% (active) | -4.35% | -3 | 76% (active) | -16.1% | 19 | 94% (active) | -26.8% | 10 | 95% (active) | 28.6%
6 | Oc1ccc(C2CCCCC2)c(O)c1 | -2 | 42% | 75.5% (active) | 2 | 53% | 61.4% | 7 | 37% | 66% | 7 | 66% | 67.3% | 2 | 72% (active) | 65.8% |  |  | 
7 | O=C(COc1ccc(Br)cc1Br)N1N=C(c2ccc([N+](=O)[O-])o2)CC1(O)c1ccccc1 (stereo unspecified) | 23 | 23% | 19.4% | 6 | 6% | 71.2% (active) | 12 | 12% | 70.7% (active) | 7 | 7% | 59.6% | 22 | 22% | 58.8% |  |  | 
8 | N=C(N)c1cccc(-c2ccc(-c3ccccc3)o2)c1 |  |  |  | 4 | 72% (active) | 89.8% (active) | 0 | 94% (active) | 57.2% | 3 | 71% (active) | 79% (active) | -11 | 85% (active) | 97% (active) | 2 | 67% | 93.8% (active)
9 | CCCCCN(CCCCC)CC(C)(C)C(O)c1ccc(OC)c2ccccc12 (stereo unspecified) | -2 | 42% | 51.9% |  |  |  | 1 | 81% (active) | 52.5% | 0 | 64% | 33.2% | -2 | 57% | 77.3% (active) | -4 | 27% | 86.9% (active)
10 | O=C(c1ccccc1)c1cn(/N=C\c2ccccc2)c(=O)nc1-c1ccccc1 | -3 | 61% | 88.5% (active) |  |  |  | 2 | 94% (active) | 90.9% (active) | 16 | 97% (active) | 89% (active) | -1 | 95% (active) | 84.5% (active) | 11 | 95% (active) | 87.4% (active)

Reference: PubChem BioAssay (NCI)
